CHRM1 PAM: potentiates human M1 receptor response to acetylcholine. CHO-K1 hM1, Fluo-8 calcium fluorescence, ACh EC20; 0% = ACh EC20, 100% = maximal ACh. AID 588819. P11229. actives 0.088% (n = 360,000). activation, % at 3 µM; in the data active means activation above about 19%, passing the limit was not always enough
Target sequence (P11229 whole entry, looked up): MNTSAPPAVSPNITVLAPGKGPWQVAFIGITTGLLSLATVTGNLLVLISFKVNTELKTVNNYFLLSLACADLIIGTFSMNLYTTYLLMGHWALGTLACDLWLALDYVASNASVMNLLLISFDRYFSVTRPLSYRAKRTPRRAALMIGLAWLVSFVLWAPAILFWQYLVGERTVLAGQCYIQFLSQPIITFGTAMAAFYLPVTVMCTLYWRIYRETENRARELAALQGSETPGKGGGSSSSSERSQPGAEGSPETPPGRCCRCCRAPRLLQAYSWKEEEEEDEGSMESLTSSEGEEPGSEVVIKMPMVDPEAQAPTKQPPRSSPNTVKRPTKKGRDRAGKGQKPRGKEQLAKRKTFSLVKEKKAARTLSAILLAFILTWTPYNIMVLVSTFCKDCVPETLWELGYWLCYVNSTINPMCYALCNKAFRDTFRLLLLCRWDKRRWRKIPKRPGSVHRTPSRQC
M1 antag: human CHRM1 antagonism; CHO-K1 hM1, Fluo-8 calcium fluorescence, ACh EC80 antagonist; inhibition, % at 3 µM; actives 1.3% (n = 360,000);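 active means percent inhibition above its own plate's cutoff, namely the mean of that plate's compound wells plus 3 SD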;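 further: peak over basal fluorescence ratio during 140 s after agonist addition; 0% = ACh EC80 plus DMSO and 100% = DMSO alone without agonist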
CHO-K1 Ca antag: M1 antagonist counterscreen hit in parental CHO-K1 cells; ATP-induced calcium, Fluo-8 fluorescence; inhibition, % at 3 µM; actives 0.6% (n = 360,000);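 active means inhibition above a per-plate cutoff, the plate's mean sample inhibition plus 3 SD, cut at about 24% in these data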;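 further: 0% = DMSO plus EC80 ATP and 100% = DMSO alone without ATP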
M1 PAM parental: counter-screen for M1 PAMs: effect in parental CHO-K1 cells; activation, % at 3 µM; ATP EC20, Fluo-8 calcium fluorescence; 0% at ATP EC20, 100% at ATP max; actives 0.02% (n = 360,000);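 active means activation above the run cutoff, the mean activation of all test compounds plus 3 SD, cut at about 40% in these data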;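 further: peak over basal fluorescence ratio in a 140 s read after ATP addition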
M1 ag parental: nonselective activator or artifact in parental CHO-K1 cells; Fluo-8 calcium fluorescence; scaled to maximal ATP response, vehicle zero; activation, % at 3 µM; actives 0.48% (n = 360,000); AID 602248; in the data active means activation above about 15%;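 further: untransfected CHO-K1 host cells lacking M1 receptor as counterscreen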
CHRM1 agonist: activates human CHRM1 receptor. P11229. CHO-K1 hM1, Fluo-8 calcium fluorescence, agonist mode; 0% DMSO, 100% acetylcholine EC100. activation, % at 3 µM. actives 0.33% (n = 360,000). AID 588814;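 active means activation above the run's mean compound activation plus 3 SD, cut at about 16% in these data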;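 further: peak over basal fluorescence ratio within a 140 s kinetic read after compound addition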
* hit, by the source's call; . = not tested or not shown. Hits are enriched below; roughly 2.3% of the tested compounds scored in any of these assays.

SMILES	CHRM1 PAM	M1 antag	CHO-K1 Ca antag	M1 PAM parental	M1 ag parental	CHRM1 agonist
CN(CC(=O)Nc1ccccc1F)CC(=O)Nc1ccc(F)c(F)c1F	2	-3	1	6	2	-6
CCN1CCN(CC2CC3C=CC2C3)CC1 (stereo not drawn)	-5	3	-1	-3	0	-5
O=C(Nc1ccc(F)cc1F)N1CCN(CCc2ccccc2)CC1	11	-6	-10	17	30*	3
CCOc1ccc(NC(=O)CN2C(=O)NC(C)(c3ccc(OC(F)F)cc3)C2=O)cc1 (stereo not drawn)	3	19	9	-3	19*	32*
CCOC(=O)N1CCC(NCCNC(=O)c2ccccc2Cl)CC1	-16	38*	10	-7	0	43*
COc1ccc(-c2ccc(C(=O)Nc3ccc(C(C)C)cc3)c3occc23)c(C)c1	10	-16	-6	11	0	2
CCOC(=O)c1c(NC(=O)C(C)N2CCN(C(=O)c3ccco3)CC2)sc2c1CCCC2 (stereo not drawn)	-11	37*	3	2	0	20*
Clc1ccc(-c2ccc(-c3nn4c(-c5ccco5)nnc4s3)o2)cc1	8	-2	-30	9	0	-2
Cn1c(=O)c(C(=O)COc2ccc(C#N)cc2)c(N)n(Cc2ccccc2)c1=O	-6	9	-6	2	34*	28*
Cc1onc(-c2ccccc2)c1C(=O)NNC(=O)c1ccccc1O	4	-6	-10	9	1	-3
CCCCCCCN1C(N(C)C)=NC[C@@H]1Cc1ccccc1	-27	29	-7	7	2	-12
CCn1c(CCC(=O)O)nc2cc(S(=O)(=O)N(C)C)ccc21	4	-5	30*	-15	0	-7
CCOC(=O)Nc1ccc2c(c1)N(C(=O)CCN(C)C)c1ccccc1S2	-22	51*	-4	20	0	-5
CCOC(=O)c1nn(-c2ccc(C)cc2)c(=O)c2c(N)scc12	-7	22	33*	-9	-1	0
O=C(Cc1ccccc1)N1CCN(C(=O)c2ccc([N+](=O)[O-])cc2)CC1	3	-8	-9	6	0	-10
COC(=O)c1ccc(CSc2nc3ccccc3o2)cc1	-1	10	29*	-6	0	-1
NC(=O)c1ccsc1NC(=O)COC(=O)/C=C/c1ccc([N+](=O)[O-])cc1	-8	7	-3	1	12	2
Cc1ccc(NC(=O)c2ccccc2NS(=O)(=O)c2ccc(Cl)s2)cc1S(=O)(=O)N1CCOCC1	-9	18	22	0	16*	-1
COc1ccc(NC(=S)NC(=O)Cc2ccccc2)cc1	5	-10	-1	12	10	-1
Cc1ccc(NC(=O)Cc2nn(C)c(=O)c3ccccc23)cc1F	-15	11	8	1	10	6
COc1ccc(F)cc1S(=O)(=O)n1nc(C)cc1C	10	-16	-13	16	0	-4
Cc1ccc(CC(CC(=O)O)C(=O)NCc2ccccc2)cc1 (stereo not drawn)	4	0	-3	13	1	-4
CC(C)=CCCC(C)CN(C)CCc1ccccn1 (stereo not drawn)	-19	42*	-3	-7	0	-8
Cc1cccc(C)c1-n1c(C)cc(/C=N\Nc2ccc([N+](=O)[O-])cn2)c1C	-14	35*	13	-2	3	-2
Clc1cccc2sc(-c3nnc(-c4ccccc4)o3)c(Cl)c12	-2	4	26*	-7	0	-3
SMILES	CHRM1 PAM	M1 antag	CHO-K1 Ca antag	M1 PAM parental	M1 ag parental	CHRM1 agonist
CC(C)N(CCNCC(O)COc1ccc(C(C)(C)c2ccccc2)cc1)C(C)C (stereo not drawn)	-19	34*	-5	11	6	-4
CC1(C)Oc2ccc3ccc(=O)oc3c2/C(=C/Nc2cccc(O)c2)C1=O	-12	14	29*	-10	1	-2
Cc1ccc(S(=O)(=O)NNC(=O)C2CCN(Cc3ccccc3)CC2)cc1	-21	80*	-19	17	0	-5
O=C(CCCn1c(SCc2ccccc2F)nc2ccccc2c1=O)NCC1CCCO1 (stereo not drawn)	6	-1	-9	22	17*	-7
CCc1nc2ccc(C(=O)NCCc3ccccn3)cn2c1N(CC)Cc1cccc(Br)c1	-15	7	-7	23	4	-5
CC(=O)Nc1sc2c(c1C(c1ccccn1)N1CCN(C)CC1)CCCC2 (stereo not drawn)	-21	48*	1	-7	0	-5
Cn1c(SCc2ccccc2Cl)nnc1-c1cnccn1	2	1	24*	-6	0	-6
CC1CC(C)CN(c2nc3c(c(=O)[nH]c(=O)n3C)n2CCCSc2nc3ccccc3s2)C1 (stereo not drawn)	-1	7	9	-6	0	-2
CN(C)C(CNC(=O)c1ccc(S(=O)(=O)Nc2ccccc2)cc1)c1ccco1 (stereo not drawn)	-17	27*	-3	3	3	-6
O=C(Nc1cccnc1)c1cc2cc(Br)ccc2o1	-4	60*	-12	16	2	-2
COC(=O)c1oc2c(c1C)C1(CCC2)SCCS1	-21	30*	-3	8	0	-6
O=C(O)c1cocc1C(=O)O	8	-12	-8	11	1	-2
CCOC(=O)Cc1csc(SCC(=O)N(CC(C)C)c2c(N)n(Cc3ccccc3)c(=O)[nH]c2=O)n1	16	-18	-9	15	2	-4
CCCCCn1c(=O)[nH]c2cc(C(=O)N3CCN(C(=O)OCC)CC3)ccc2c1=O	-32	49*	-8	-24	0	-12
O=C(NCCc1ccc(F)cc1)N[C@@H](Cc1ccccc1)C(=O)O	5	-4	0	2	0	-6
O=C(c1cc2ccccc2o1)N1CCCCCC1	5	-26	-6	12	0	-6
O=C(Nc1cccc(Cl)c1)Nc1cc(S(=O)(=O)N2CCCCC2)ccc1Cl	-19	25*	38*	-15	1	-3
O=C(CSc1nnc(Cn2nnc3ccccc32)o1)N(Cc1ccc(F)cc1)c1ccccc1	-10	26	25*	9	11	-2
N#CN(CC(N)=O)c1nc(N2CCCCC2)nc(N2CCCCC2)n1	-11	13	28*	-9	0	-2
NCCCC(=O)N1c2ccccc2Sc2ccccc21	-27	94*	-13	28	0	-10
CCc1ccc(S(=O)(=O)Nc2nnc(N)s2)cc1	19	-26	-8	20	0	1
CN(C)C(CNc1ncnc2sccc12)c1ccccc1 (stereo not drawn)	-33	47*	5	-14	0	-14

Compound activity from PubChem BioAssay.
